Reference: PubChem BioAssay (Tox21)
Results filed as inconclusive are left out. Calls of active or inactive are those of the source. Unless noted, calls come from the whole dose curve; as a rule, active = well fitted curve in the direction sought with a large enough effect in the repeat runs; inconclusive = weak or mixed curves; inactive = no such curve, though single readings can be large; an effect the other way counts as inactive or inconclusive.

Tests used:
[1] = qHTS assay to identify small molecule agonists of the vitamin D receptor (VDR) signaling pathway - cell viability counter screen (AID 743224); note: nearly all actives have a fitted effect of over 50% in size; note: potency is the fitted concentration of half-maximal effect
Procedure, shortened: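 Compounds were pin-transferred onto VDR-bla cells plated 4 h earlier; following 16 h incubation at 37C, cell viability was quantified by CellTiter-Glo luminescence after 30 min at room temperature.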

[2] = qHTS assay to identify small molecule agonists of the NFkB signaling pathway (AID 1159509; active = well fitted curve in the direction sought with a large enough effect in the signal ratio in the repeat runs, not every such curve was filed as active; the % refers to the signal ratio; note: series mostly up to about 61 µM)
Procedure, shortened: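 Beta-lactamase reporter assay run in quantitative high-throughput format on an NF-kB-responsive ME-180 line, with 5 hr compound treatment and a FRET-based blue/green fluorescence readout.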

[3] = qHTS assay to identify small molecule antagonists of the retinoid-related orphan receptor gamma (ROR-gamma) signaling pathway - cell viability counter screen (AID 1159520); note: nearly all actives have a fitted effect of over 50% in size
Procedure, shortened: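 Tet-on ROR gamma CHO cells were given compounds for 2 hr, then doxycycline hyclate at 1 uM final, and incubated 16 hr at 37 C. Viability was measured as ATP content by CellTiter-Glo luminescence.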

[4] = molecular target: Nuclear receptor ROR-gamma (Homo sapiens) (UniProt P51449); assay: qHTS assay to identify small molecule antagonists of the retinoid-related orphan receptor gamma (ROR-gamma) signaling pathway (AID 1159521; note: nearly all actives have a fitted effect of over 50% in size; note: potency is the fitted concentration of half-maximal effect)
Procedure, shortened: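 Decreased RORE-driven luciferase luminescence indicates antagonism. Tet-on RORγ CHO cells received compound, then 1 uM final doxycycline 2 h later; signal read after 16 h incubation.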

[5] = qHTS assay to identify small molecule agonists of the AP-1 signaling pathway - cell viability counter screen (AID 1159525; calls by dose curve; note: nearly all actives have a fitted effect of over 55% in size)
Procedure, shortened: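 Same-well cytotoxicity counter screen of the Tox21 10K library in ME-180 cells. The readout is ATP-dependent luminescence after 5 h compound treatment. Data are normalised to DMSO and tetra n-octyl ammonium bromide controls.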

[6] = qHTS assay to identify small molecule antagonists of the retinoid acid receptor (RAR) signaling pathway - cell viability counter screen (AID 1159551); note: nearly all actives have a fitted effect of over 35% in size; note: potency is the fitted concentration of half-maximal effect
Procedure, shortened: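 ATP-based viability, C3RL4 cells, 6 h at 37 C with 1 uM final retinol co-added after compound; luminescence read 30 min post CellTiter-Glo, RT.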

[7] = qHTS assay to identify small molecule antagonists of the retinoic acid receptor (RAR) signaling pathway (AID 1159552; note: nearly all actives have a fitted effect of over 50% in size; note: potency is the fitted concentration of half-maximal effect)
Procedure, shortened: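 C3RL4 RARE-luc cells, overnight plating; retinol 1 uM final added right after compound; 6 hr 37 C; luciferase read at 30 min RT.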

[8] = qHTS assay to identify small molecule antagonists of the estrogen related receptor (ERR) signaling pathway - cell viability counter screen (AID 1224818);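 note: series mostly up to about 46 µM; viability measured after 17.5 h of compound exposure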
Procedure, shortened: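 Quantitative high-throughput viability counter screen in ERR cells. Compounds (DMSO) incubated 17.5 h at 37 C; read-out was CellTiter-Fluor fluorescence.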

[9] = qHTS assay to identify small molecule antagonists of the estrogen related receptor (ERR) signaling pathway (AID 1224819)
Procedure, shortened: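 ERR reporter cell line (NTP) plated at 2,000 cells/well, settled 6 h at 37C/5% CO2, then exposed to LOPAC compounds for 18 h at 37C. One-Glo luciferase luminescence read after 30 min at room temperature.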

[10] = qHTS assay to identify small molecule agonists of the estrogen related receptor (ERR) signaling pathway (AID 1224820)
Procedure, shortened: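 Following a 6 h settling period, 2,000 ERR cells per well receive DMSO-dissolved compounds by pin tool and incubate 18 h at 37 C; agonist activity is scored from One-Glo luminescence read 30 min post-addition.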

[11] = qHTS assay to identify small molecule antagonists of the estrogen related receptor signaling pathway with the pleiotropic PPARgamma coactivator (PGC) cell viability counter screen (AID 1224822; note: series mostly up to about 46 µM)
Procedure, shortened: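 Cytotoxicity in the PGC/ERR cell line is assessed with CellTiter-Fluor, read as fluorescence intensity 30 min after reagent addition, following 17.5 h compound treatment at 37 C.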

[12] = qHTS assay to identify small molecule agonists of the estrogen related receptor signaling pathway with the pleiotropic PPARgamma coactivator (PGC) (AID 1224823)
Procedure, shortened: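 In this quantitative high-throughput screen, an 18 h, 37 C treatment of PGC/ERR cells with compounds in DMSO preceded a One-Glo luminescence read taken after 30 min at room temperature.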

[13] = qHTS assay to identify small molecule antagonists of the vitamin D receptor (VDR) signaling pathway - cell viability counter screen (AID 743225); note: nearly all actives have a fitted effect of over 50% in size
Procedure, shortened: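 Parallel cytotoxicity test: VDR-UAS-bla HEK 293T, 3 nM (final) 1-alpha,25-dihydroxyvitamin D3 with test compound, 16 h, 37C. Endpoint is CellTiter-Glo luminescence in the same wells.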

[14] = qHTS assay to identify small molecule agonists of the endoplasmic reticulum stress response signaling pathway - cell viability counter screen (AID 1159517; calls by dose curve)
Procedure, shortened: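 Steps: seed 1,500 ESRE-bla HeLa cells per well; incubate overnight at 37 C, 5% CO2; add compounds in DMSO for 5 hr; run FRET substrate 2 hr RT; add CellTiter-Glo, wait 30 min, read luminescence.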

[15] = qHTS assay to identify small molecule agonists of the AP-1 signaling pathway (AID 1159526; calls by dose curve)
[16] = molecular target: Retinoic acid receptor RXR-alpha (Homo sapiens) (UniProt P19793); assay: qHTS assay to identify small molecule agonists of the RXR signaling pathway (AID 1159527; calls by dose curve; note: nearly all actives have a fitted effect of over 35% in size; note: potency is the fitted concentration of half-maximal effect)
Procedure, shortened: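 16 hr incubation of compound-treated RXR-alpha-UAS-bla HEK 293T cells (2% charcoal-stripped FBS, 37 C) preceded a 2 hr room-temperature LiveBLAzer FRET substrate step and blue/green fluorescence measurement.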

[17] = qHTS assay to identify small molecule agonists of the RXR signaling pathway - cell viability counter screen (AID 1159529); note: nearly all actives have a fitted effect of over 50% in size; note: potency is the fitted concentration of half-maximal effect
Procedure, shortened: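 In this parallel viability measure, GeneBLAzer RXR-alpha HEK 293T cells (2% charcoal-stripped FBS) were given a 5 hr preincubation, treated with compounds 16 hr at 37 C, and read by CellTiter-Glo luminescence.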

[18] = qHTS assay to identify small molecule agonists of the retinoic acid receptor (RAR) signaling pathway (AID 1159553); note: potency is the fitted concentration of half-maximal effect
Procedure, shortened: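 Quantitative high-throughput format: the Tox21 10K library was tested on C3RL4 RARE-luciferase cells for 6 hr at 37 C and 5% CO2, with luminescence measured after a 30 min room-temperature reagent step.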

[19] = qHTS assay to identify small molecule agonists of the NFkB signaling pathway - cell viability counter screen (AID 1159515; calls by dose curve; note: series mostly up to about 61 µM; nearly all actives have a fitted effect of over 55% in size)
Procedure, shortened: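 Parallel cytotoxicity counter screen in ME-180 cells carrying an NFkB-response-element beta-lactamase reporter, 2,000 cells/well. Compound exposure lasted 5 hr at 37 C, 5% CO2. Cell viability was quantified by CellTiter-Glo luminescence.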

[20] = qHTS assay to identify small molecule agonists of the endoplasmic reticulum stress response signaling pathway (AID 1159516; active = well fitted activation curve with a large enough effect in the signal ratio in the repeat runs, not every such curve was filed as active; the % refers to the signal ratio)
Procedure, shortened: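 Using a HeLa line with an ESRE-driven beta-lactamase gene, agonist activity was measured by FRET substrate fluorescence (460 and 530 nm emission) after cells were treated with compounds for 5 hr at 37 C and 5% CO2.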

Measured: Potency

Retinoic acid receptor RXR-alpha (Homo sapiens), sequence (P19793 whole entry, looked up): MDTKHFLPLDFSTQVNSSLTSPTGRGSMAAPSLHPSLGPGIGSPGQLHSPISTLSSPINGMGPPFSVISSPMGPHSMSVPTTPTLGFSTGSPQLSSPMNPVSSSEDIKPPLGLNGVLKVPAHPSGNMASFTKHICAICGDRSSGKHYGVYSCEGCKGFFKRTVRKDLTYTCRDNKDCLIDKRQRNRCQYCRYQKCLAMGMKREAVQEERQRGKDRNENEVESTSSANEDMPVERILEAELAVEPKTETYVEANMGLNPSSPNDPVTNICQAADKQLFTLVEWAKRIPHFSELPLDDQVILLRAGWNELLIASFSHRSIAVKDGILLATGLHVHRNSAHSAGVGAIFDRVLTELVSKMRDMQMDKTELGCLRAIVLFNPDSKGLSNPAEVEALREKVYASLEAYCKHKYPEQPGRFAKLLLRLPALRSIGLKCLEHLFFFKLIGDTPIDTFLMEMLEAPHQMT

OCCCBr
not listed: [13] | [14] | [15] | [16] | [17] | [18] | [19] | [20]
inactive: all other assays above

C=CC[C@]1(O)CC[C@H]2[C@@H]3CCC4=CC(=O)CCC4=C3C=C[C@@]21C
inactive: [1] | [13] | [2] | [14] | [5] | [15]
active: [4] 2.98 µM | [6] 33.5 µM

COP(=O)(OC)O/C(=C/Cl)c1cc(Cl)c(Cl)cc1Cl
inactive: [2] | [3] | [5] | [16] | [17] | [6]
active: [7] 57.5 µM

O=S(=O)(O)C(F)(F)C(F)(F)C(F)(F)C(F)(F)F
active: [16] 6.54 µM | [7] 18.3 µM
not listed: [1] | [5] | [13] | [14] | [19] | [20]
inactive: all other assays above

C=CCC1([C@H](C)CCC)C(=O)NC(=O)NC1=O
inactive: [1] | [13] | [2] | [14] | [3] | [4] | [15] | [16] | [6] | [7]

CCCN(CC1CC1)c1c([N+](=O)[O-])cc(C(F)(F)F)cc1[N+](=O)[O-]
inactive: [1] | [13] | [2] | [14] | [4] | [5] | [15] | [6]

Cc1ccccc1C(=O)Nc1cccc(OC(C)C)c1
inactive: [1] | [2] | [14] | [3] | [15] | [6]

COc1nn(C(=O)NS(=O)(=O)c2ccccc2OC(F)(F)F)c(=O)n1C
inactive: [1] | [13] | [2] | [14] | [15] | [17] | [6] | [7] | [18]

O=S1OC[C@@H]2[C@H](CO1)[C@]1(Cl)C(Cl)=C(Cl)[C@@]2(Cl)C1(Cl)Cl (some centres not stated)
active: [1] 49 µM | [4] 54.5 µM | [17] 49 µM
inactive: [13] | [2] | [3] | [6] | [7]

CCCCCCCCOC(=O)c1ccc(C(=O)OCCCCCCCC)c(C(=O)OCCCCCCCC)c1
inactive: [1] | [2] | [14] | [3] | [5] | [15] | [17] | [6]

O=C(Nc1ccccc1)Nc1ccnc(Cl)c1
inactive: [2] | [14] | [5] | [6] | [7]

S=C=NCc1ccccc1
active: [18] 69.3 µM
inactive: [13] | [2] | [4] | [5] | [17] | [6] | [7]

CN(C)c1ccc(N(C)C)cc1
inactive: [13] | [19] | [20] | [3] | [4] | [5] | [17] | [6] | [7]
